SMILES strings stand for the structures. Several values for one entry are separate records, joined by “and”; a condition that tells them apart may be missing. Equal values may be shown once. Inconclusive results are not listed. Activity calls are given as the source filed them. Unless noted, calls follow the shape of the dose curve; as a rule, active = well fitted curve in the direction sought with a large enough effect in the repeat runs; inconclusive = weak or mixed curves; inactive = no such curve, though single readings can be large; an effect the other way counts as inactive or inconclusive.

Consider 29 molecules from PubChem BioAssay (Tox21).

The nature of assay [1]: qHTS assay for small molecules that induce genotoxicity in human embryonic kidney cells expressing luciferase-tagged ATAD5 (AID 651632). Also: nearly all actives have a fitted effect of over 15% in size. In outline:
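Increased luciferase signal from ATAD5-tagged reporter cells indicates DNA-damage-driven ATAD5 induction. HEK293T cells are treated for 16 hr at 37C before detection with Amplite.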

Assay [2] in a line: qHTS assay for small molecule disruptors of the mitochondrial membrane potential - cell viability (AID 720634; calls by dose curve; also: nearly all actives have a fitted effect of over 20% in size; also: potency is read from the fitted curve at half-maximal effect). In outline: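 After overnight attachment at 37 C, HepG2 cells received compound or DMSO vehicle for 1 hr. Viability is then taken from ATP-driven luminescence following a 30 min room-temperature CellTiter-Glo step.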
A short description of assay [3]: qHTS assay for small molecule disruptors of the mitochondrial membrane potential (AID 720635). Also: potency is read from the fitted curve at half-maximal effect. In outline: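 Mitochondrial membrane potential tracked with Mito-MPS dye, red aggregates (ex 540/em 590 nm) against green monomers (ex 490/em 535 nm). Compound treatment 1 hr at 37C, dye 30 min in HepG2.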
For orientation: In qHTS, concentration-response curves come from the screen itself.

Assay [4] can be described thus: qHTS assay to test for compound auto fluorescence at 590 nm (red) in HepG2 cells (AID 720674). In outline:
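1 hr compound incubation on HepG2 cells, 37 C, 5% CO2; plate read ex 540 nm / em 590 nm; intensities reported as Rose Bengal sodium equivalents.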

Assay [5] in a line: qHTS assay to test for compound auto fluorescence at 535 nm (green) in HepG2 cells (AID 720675).
A short description of assay [6]: qHTS assay to test for compound auto fluorescence at 460 nm (blue) in HEK293 cells (AID 720678). The gist of the method: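 Cells were seeded and left to adhere for 4-5 hr at 37C. Compounds were then pin-transferred. After an overnight incubation at 37C under 5% CO2, intrinsic fluorescence at 405/460 nm was measured and referenced to triamterene.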
Assay [7] is described as follows: qHTS assay to test for compound auto fluorescence at 590 nm (red) in HEK293 cells (AID 720679). In outline: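 Each well held 2,000 HEK293 cells in medium containing 10% dialyzed FBS. Following 4-5 hr attachment at 37C, 23 nL test compound or DMSO was added; plates sat overnight, and red fluorescence (540/590nm) was recorded.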
The nature of assay [8]: qHTS assay for small molecule agonists of the p53 signaling pathway - cell viability (AID 651633; calls by dose curve; also: nearly all actives have a fitted effect of over 30% in size; also: potency is read from the fitted curve at half-maximal effect). In outline:
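Viability counter-read: CellTiter-Glo luminescence (30 min, room temperature) in the same p53RE-bla plates. These plates had been exposed to compounds for 16 h at 37 C.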

Assay [9] can be described thus: qHTS assay for small molecules that induce genotoxicity in human embryonic kidney cells expressing luciferase-tagged ATAD5 - cell viability (AID 651634; calls by dose curve; also: nearly all actives have a fitted effect of over 25% in size; also: potency is read from the fitted curve at half-maximal effect). In outline: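 Cytotoxicity counterscreen in HEK293T cells bearing an ATAD5-luciferase reporter: live-cell protease activity measured by CellTiter-Fluor fluorescence after 15.5 hr compound exposure.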

With `Clc1ccc(C(Cl)(Cl)Cl)cc1Cl`, the Potency entry in assay [1], in assay [2], in assay [5] and in [6] was “inactive” each time. In addition, the Potency in assay [3] was 59.8 µM (active). Further, the molecule was called inactive in assay [4] and in assay [7].
Consider `ClSC(Cl)(Cl)Cl`, for which the Potency result in [8], in [9], in assay [2], in assay [3], in assay [5] and in assay [6] was “inactive” in each case. In addition, the result in [4] and in [7] was inactive.
`N#CSCc1ccccc1`: the Potency result in [8], in assay [9], in assay [2], in [5] and in assay [6] was “inactive” each time. In addition, the outcome in [4] was inactive.
`CNC(=O)O/N=C(\C)C(C)S(C)(=O)=O` (stereo unspecified): the Potency result in assay [8], in assay [9], in assay [2] and in [5] was “inactive” throughout. For the same molecule, in assay [4], the molecule was called inactive.
Take `O=C(N[C@@H]1N=C(c2ccccc2F)c2cccc3c2N(CC3)C1=O)c1cc2ccccc2[nH]1`: the Potency result in assay [8], in assay [9], in assay [2], in assay [5] and in [6] was “inactive” throughout. In addition, in assay [3], the Potency was 8.41 µM (active). The molecule was classed as inactive in assay [4].
With `N#Cc1sc2c(=O)c3ccccc3c(=O)c=2sc1C#N`, the results for the Potency in [8], in assay [2] and in assay [3] were 5.45 µM (active), 24.3 µM (active) and 24.3 µM (active), respectively. Further, the Potency entry in assay [9], in assay [5] and in assay [6] was “inactive” each time. Also, the molecule was classed as inactive in assay [4] and in assay [7].
`Brc1ccc(Oc2ccc(Br)cc2Br)c(Br)c1`: the Potency entry in [1], in assay [9], in assay [2], in [5] and in assay [6] was “inactive” throughout. In addition, the Potency in assay [3] is 17.2 µM (active). In addition, the molecule was classed as inactive in [4] and in assay [7].
Consider `CCOP(=O)(OCC)Oc1nc(Cl)c(Cl)cc1Cl`, for which the Potency result in assay [8], in assay [9], in [2], in [5] and in [6] was “inactive” each time. Besides, in [3], the Potency was 60.8 µM (active). In addition, the molecule was classed as inactive in assay [4] and in [7].
Regarding `ClC(Cl)C(Cl)(Cl)Cl`, the Potency entry in [8], in [9], in assay [2], in assay [3], in assay [5] and in assay [6] was “inactive” throughout. Besides, the molecule was called inactive in [4] and in [7].
As for `CCc1cccc(C)c1N(C(=O)CCl)[C@@H](C)COC`, the Potency entry in assay [1], in assay [9], in assay [5] and in assay [6] was “inactive” in each case. The molecule was called inactive in assay [4] and in assay [7].
With `CO/N=C(/C1=NOCCO1)c1ccccc1Oc1ncnc(Oc2ccccc2Cl)c1F`, the Potency entry in assay [1], in [9], in assay [5] and in assay [6] was “inactive” throughout. Further, in assay [3], the Potency was 54.4 µM (active). The call in assay [4] and in [7] was inactive.
On to `Clc1ccc(C(c2ccc(Cl)cc2)C(Cl)Cl)cc1`, for which the Potency in assay [8] is 62.1 µM (active) and 61.1 µM (active); in assay [3], 9.85 µM (active) and 9.69 µM (active). Further, the Potency entry in assay [9], in assay [2], in assay [5] and in assay [6] was “inactive” each time. Besides, the outcome in [4] and in [7] was inactive.
`Oc1ccc([C@H]2CNCc3c2ccc(O)c3O)cc1O`: the Potency entry in [8], in assay [9], in assay [2], in [3], in assay [5] and in assay [6] was “inactive” throughout. The molecule was classed as inactive in assay [4] and in assay [7].
With `c1ccc2nc(N3CCNCC3)ccc2c1`, the Potency entry in assay [1], in assay [9], in assay [2], in [5] and in [6] was “inactive” each time. In addition, the molecule was classed as inactive in [4] and in assay [7].
For the molecule `O=C(O)CCCCCCNC1c2ccccc2CCc2ccccc21`, the Potency result in [1], in assay [9], in [2], in assay [3], in [5] and in [6] was “inactive” throughout. Moreover, the outcome in [4] and in assay [7] was inactive.
For `C=CCOC(=O)c1ccccc1N`, the Potency entry in assay [8], in [9], in [2], in assay [3], in assay [5] and in assay [6] was “inactive” throughout. Further, the outcome in assay [4] and in [7] was inactive.
Take `ClC1(Cl)C2(Cl)C3(Cl)C4(Cl)C(Cl)(Cl)C5(Cl)C3(Cl)C1(Cl)C5(Cl)C24Cl` (stereo unspecified): the Potency result in assay [1], in assay [9], in [2], in assay [5] and in assay [6] was “inactive” each time. Further, the molecule was called inactive in assay [4] and in [7].
On to `CC(=O)[O][Pb]([c]1ccccc1)([c]1ccccc1)[c]1ccccc1`, for which the Potency in [8] is 2.73 µM (active); in assay [9], 0.686 µM (active); in assay [2], 30.6 µM (active); in [3], 1.09 µM (active). Also, the outcome in [4] and in assay [7] was inactive. The Potency result in assay [5] and in [6] was “inactive” each time.
As to `CCCCCCC[CH2][Sn]([Cl])([Cl])[CH2]CCCCCCC`, the Potency is 15.3 µM (active) in assay [8] and 48.5 µM (active) in [3]. For the same molecule, the Potency result in assay [9], in assay [2], in [5] and in assay [6] was “inactive” in each case. The outcome in [4] and in assay [7] was inactive.
Turning to `O=[N+]([O-])c1ccc(CCl)cc1`, the Potency entry in assay [8], in [9], in assay [2], in [3], in [5] and in assay [6] was “inactive” throughout. Also, the molecule was called inactive in assay [4] and in [7].
Regarding `CC(C)=CC1C(C(=O)OC(C#N)c2cccc(Oc3ccccc3)c2)C1(C)C` (stereo unspecified), the Potency entry in assay [1], in [9], in [2], in assay [5] and in [6] was “inactive” in each case. The molecule was classed as inactive in assay [4] and in [7].
Turning to `CCOP(=O)(Sc1ccccc1)Sc1ccccc1`, the Potency entry in assay [1], in [9], in assay [2], in assay [5] and in assay [6] was “inactive” each time. For the same molecule, the call in assay [4] and in assay [7] was inactive.
As to `CCOC(=O)Cc1ccccc1`, the Potency entry in [1], in [9], in [2] and in assay [5] was “inactive” each time. Besides, the molecule was classed as inactive in [4] and in assay [7].
As for `CCn1cc[n+](C)c1` (tested in a mixture with another compound), the Potency entry in [8], in assay [9], in assay [2], in assay [3], in assay [5] and in assay [6] was “inactive” throughout. The result in assay [4] and in assay [7] was inactive.
Consider `Oc1ccc2[nH]cc(CCCCN3CC=C(c4ccccc4)CC3)c2c1`, for which the Potency entry in assay [8], in assay [9], in assay [2], in assay [5] and in assay [6] was “inactive” throughout. In addition, the outcome in assay [4] and in [7] was inactive.
As for `[F][Sn]([c]1ccccc1)([c]1ccccc1)[c]1ccccc1`, the Potency in [8] was 3.06 µM (active); in assay [9], 0.486 µM (active); in [2], 19.3 µM (active); in [3] it was 0.273 µM (active). The result in assay [4] and in assay [7] was inactive. Besides, the Potency result in assay [5] and in assay [6] was “inactive” in each case.
Regarding `CCCN`, the Potency result in [8], in assay [9], in assay [2], in assay [3], in assay [5] and in assay [6] was “inactive” each time. For the same molecule, the result in assay [4] and in assay [7] was inactive.
Regarding `[C-]1=CC=CC1.[Cl][Zr+2][Cl].c1cc[cH-]c1`, the Potency entry in [8], in assay [9], in [2] and in assay [5] was “inactive” throughout. In assay [4], the molecule was called inactive.
Take `S=C=NCCc1ccccc1`: the Potency result in assay [8], in assay [2], in assay [5] and in assay [6] was “inactive” each time. Also, the Potency in [3] is 38.6 µM (active). Moreover, the outcome in assay [4] and in assay [7] was inactive.
